Assay [1] is described as follows: growth inhibition of DIPG glioma cells, dose response, cell-based, SU-DIPG-XVII, MIPE5.0, CellTiter-Glo, qHTS (AID 1347060).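 For AC50: cells exposed to compound for 48 hours before viability readout.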 Conditions: SU-DIPG-XVII viability, CellTiter-Glo ATP luminescence. For orientation: Cellular ATP, detected with luciferase, serves as a proxy for viable cell number.
Assay [2] can be described thus: growth inhibition of DIPG glioma cells, dose response, cell-based, SU-DIPG-XIII, MIPE5.0, CellTiter-Glo, qHTS (AID 1347064; cut-off not given, nearly all actives have AC50 up to about 23 µM). Conditions: SU-DIPG-XIII viability, CellTiter-Glo ATP luminescence.
Assay [3] in a line: viability loss in pontine glioma line – cell-based, SU-DIPG-XXV, MIPE5.0, CellTiter-Glo, qHTS, dose response (AID 1347065).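 Note: cells exposed to compound for 48 hours before ATP readout.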 Conditions: CellTiter-Glo ATP luminescence.
Assay [4] in a line: SU-DIPG-XXV glioma cell viability, MIPE5.0 library, qHTS (AID 1347068; cut-off not given, nearly all actives have IC50 up to about 30 µM). For orientation: In qHTS, concentration-response curves come from the screen itself.
A short description of assay [5]: inhibitors of Cryptococcus chitosan production, flow cytometry, Cibacron Brilliant Red staining (AID 1347148; call rule not given here;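 note: compound exposure lasted three days at 37 degrees C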). Conditions: Cryptococcus neoformans chitosan, stronger effect = lower value; at 10 µM unless noted. On the technique in general: Flow cytometry measures light scatter and fluorescence of single cells or particles in a stream.
A short description of assay [6]: reducers of polyQ inclusions in PC12 cells, cell-based, NGF-treated PC12, GFPQ80 (AID 1614).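 Note: lower means fewer inclusions and 0 means no inclusions at all.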 Conditions: PC12 NGF-treated GFP-polyQ80 inclusion reduction.
Assay [7] relates to Aerobactin synthetase IucA (Klebsiella pneumoniae). Nature of the assay: IucA aerobactin synthetase inhibitors, biochemical, Tocris library, absorbance (AID 1345561; call rule not given here;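 note: 100% = enzyme without compound and 0% = no enzyme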). Conditions: purified IucA enzyme assay, absorbance (OD) read-out; stronger effect = lower value;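 tested at 8 µM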.
Assay [8] addresses ATP-dependent translocase ABCB1 (Homo sapiens) (UniProt P08183). As to the kind of experiment: MDR1 (ABCB1) efflux transporter inhibition, cell-based (AID 377; in the data active = fluorescence slope change above about 50%). Conditions: MDR1-expressing cells, fluorescent substrate accumulation slope; stronger effect = higher value; concentration not given here.
Assay [9] can be described thus: JHH-DIPG-1 glioma cell viability, MIPE5.0 library, CellTiter-Glo luminescence, qHTS (AID 1347067).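 Note: cells exposed to compound for 48 hours before readout.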 Conditions: JHH-DIPG-1 glioma viability, CellTiter-Glo ATP luminescence.
Assay [10] in a line: modifiers of HSF1 nuclear foci, imaging, Selleck Cancer Library (AID 1347162; in the data active = plate-normalised HSF1 focus index below about 0.46). Conditions: human cells, at 10 µM; SSMD: measured here: HSF1 foci SSMD mean; cell count: measured here: cell number; plate-normalised HSF1 focus index: stronger effect = lower value.
A short description of assay [11]: LFS_MB_P medulloblastoma growth inhibition, cell-based, chromothripsis tumors, cisplatin or BGB combos (AID 1671449; in the data active = inhibition above about 80%;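 note: cells exposed for 96 hours; 0% = vehicle DMSO and 100% = killing by high DMSO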). Conditions: LFS_MB_P medulloblastoma cells.
Assay [12] can be described thus: HDN33 neuroblastoma growth inhibition, cell-based, chromothripsis tumors, cisplatin or BGB combos (AID 1671450; in the data active = inhibition above about 80%;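 note: cells exposed to compound for four days; 0% = vehicle DMSO and 100% = cell killing by high DMSO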). Conditions: HDN33 neuroblastoma cells, stronger effect = higher value.
Assay [13] in a line: ICB984 medulloblastoma cell growth inhibition, synergistic combos for chromothripsis tumors, cisplatin or BGB combos (AID 1671451; call rule not given here;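 note: cells exposed for 96 hours before readout; 0% = vehicle DMSO and 100% = killing by high DMSO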). Conditions: ICB984 medulloblastoma cells, drug combinations, stronger effect = higher value.
The nature of assay [14]: LFS_MB_1R medulloblastoma cell growth inhibition, synergistic combos for chromothripsis tumors, cisplatin or BGB combos (AID 1671452; in the data active = inhibition above about 80%;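 note: cells exposed for 96 hours before readout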). Conditions: LFS_MB_1R medulloblastoma cells, stronger effect = higher value.
Assay [15] can be described thus: HTB85 osteosarcoma cell growth inhibition, synergistic combos for chromothripsis tumors, BGB or cisplatin IC20 combos (AID 1671453; in the data active = inhibition above about 80%;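 note: cells exposed for 96 hours before readout; 0% = vehicle DMSO and 100% = high DMSO killing control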). Conditions: HTB85 osteosarcoma cells, drug combinations, stronger effect = higher value.
A short description of assay [16]: MDA-MB-436 breast carcinoma cell growth inhibition, synergistic combos for chromothripsis tumors, BGB or cisplatin combos (AID 1671458; call rule not given here;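 note: cells exposed for 96 hours; 0% = vehicle DMSO and 100% = killing by high DMSO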). Conditions: MDA-MB-436 breast carcinoma growth inhibition, drug combinations, stronger effect = higher value.
The nature of assay [17]: growth inhibition of BT084 medulloblastoma cells, cell-based, ICGC_MB145, cisplatin and BGB IC40 combos (AID 1671461; in the data active = inhibition above about 80%;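 note: cells exposed to drugs for 96 hours; 0% = vehicle DMSO and 100% = high DMSO full killing control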). Conditions: drug combinations, stronger effect = higher value.
Assay [18] is described as follows: growth inhibition of RCMB18 medulloblastoma cells, cell-based, cisplatin and BGB IC40 combos (AID 1671462; in the data active = inhibition above about 80%;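 note: cells exposed to compound for four days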). Conditions: stronger effect = higher value.
A short description of assay [19]: growth inhibition of CRL1545 osteosarcoma cells, cell-based, cisplatin and BGB IC20 combos (AID 1671464; in the data active = inhibition above about 80%;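 note: cells exposed to compound for 96 hours before readout; 0% = vehicle DMSO and 100% = high DMSO killing control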). Conditions: stronger effect = higher value.
[20] abbreviates: measured here: combination with BGB IC40, at 0.05 µM.
Setting [21] is: measured here: with BGB IC20 combination, at 0.5 µM.
Where [22] appears, read: measured here: with cisplatin IC20 combination, at 0.5 µM.
The mark [23] stands for this setting: measured here: combination with cisplatin, at 0.5 µM.

Records with an inconclusive call do not appear. The source made the active and inactive calls. Unless noted, no cut-off is given here; in the data, nearly all actives have AC50 up to about 26 µM. Peptide text beside a SMILES is read from it.

ATP-dependent translocase ABCB1 (Homo sapiens), sequence (P08183 whole entry, looked up): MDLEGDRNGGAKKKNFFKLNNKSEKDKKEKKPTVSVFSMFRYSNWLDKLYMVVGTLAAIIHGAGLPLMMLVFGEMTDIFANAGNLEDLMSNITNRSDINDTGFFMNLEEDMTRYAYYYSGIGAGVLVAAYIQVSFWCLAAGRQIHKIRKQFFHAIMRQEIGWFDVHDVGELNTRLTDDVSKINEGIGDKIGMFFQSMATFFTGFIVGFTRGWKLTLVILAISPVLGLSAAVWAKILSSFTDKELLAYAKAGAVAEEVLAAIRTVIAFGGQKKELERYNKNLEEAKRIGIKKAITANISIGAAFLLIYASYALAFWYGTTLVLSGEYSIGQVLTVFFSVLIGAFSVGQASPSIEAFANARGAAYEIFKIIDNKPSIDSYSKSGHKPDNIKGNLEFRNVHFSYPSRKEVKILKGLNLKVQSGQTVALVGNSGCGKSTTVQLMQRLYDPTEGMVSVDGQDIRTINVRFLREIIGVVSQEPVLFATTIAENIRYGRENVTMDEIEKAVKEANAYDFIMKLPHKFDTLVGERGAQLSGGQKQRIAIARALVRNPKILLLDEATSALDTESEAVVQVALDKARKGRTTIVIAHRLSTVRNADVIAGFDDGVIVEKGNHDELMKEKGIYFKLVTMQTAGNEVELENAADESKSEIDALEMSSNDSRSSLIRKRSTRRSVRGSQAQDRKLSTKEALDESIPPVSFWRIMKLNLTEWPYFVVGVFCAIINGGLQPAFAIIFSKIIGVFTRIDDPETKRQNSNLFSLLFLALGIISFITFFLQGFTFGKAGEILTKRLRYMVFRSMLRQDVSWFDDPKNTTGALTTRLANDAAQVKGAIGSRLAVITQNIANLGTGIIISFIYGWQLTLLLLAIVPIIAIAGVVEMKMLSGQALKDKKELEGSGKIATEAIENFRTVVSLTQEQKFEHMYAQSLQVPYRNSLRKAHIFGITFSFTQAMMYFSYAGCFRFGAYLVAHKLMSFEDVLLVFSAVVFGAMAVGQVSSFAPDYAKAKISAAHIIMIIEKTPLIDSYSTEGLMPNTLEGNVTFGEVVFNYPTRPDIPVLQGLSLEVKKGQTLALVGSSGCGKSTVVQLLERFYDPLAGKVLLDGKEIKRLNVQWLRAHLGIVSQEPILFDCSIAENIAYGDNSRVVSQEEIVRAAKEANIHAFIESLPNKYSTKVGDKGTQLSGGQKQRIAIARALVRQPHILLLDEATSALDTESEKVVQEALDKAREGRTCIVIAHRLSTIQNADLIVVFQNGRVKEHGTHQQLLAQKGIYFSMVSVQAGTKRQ

As to `c1ccc2c(Cc3c[nH]c4ccccc34)c[nH]c2c1`, the result in assay [1], in assay [2], in [3] and in assay [4] was inactive. Besides, in [5], the fold fluorescence was 4.77 (inactive).

In the case of `CC(=O)N[C@@H](CC(=O)O)C(=O)N[C@@H](CCC(=O)O)C(=O)O` (Ac-Asp-Glu-OH), in assay [6], the inclusion score was found to be 2. For the same compound, in assay [7], the remaining activity – broadly, the signal under treatment as a percentage of the control signal – is 82.4% (inactive).

Take `COc1ccc(-c2coc3cc(O)cc(O)c3c2=O)cc1`: in assay [1], the AC50 (commonly the concentration at which the activity in the assay is half-maximal) was 26.3 µM (active). For the same compound, the result in [3] was inactive.

In the case of `C1CCc2nnnn2CC1`, in assay [8], the fluorescence slope change was 136% (active). Besides, in assay [7], the remaining activity is 117% (inactive).

For the compound `Cc1cc(O)c2c(c1)C(=O)c1cccc(O)c1C2=O`, the compound was classed as inactive in assay [1], in assay [2], in assay [3], in [9] and in assay [4]. The same compound returned an SSMD in assay [10] of 1.91. Besides, the cell count in [10] turned out to be 7380. Also, the plate-normalised HSF1 focus index in assay [10] is 1.07 (inactive).

Regarding `C[N+](C)(C)CCO`, in assay [6], the inclusion score worked out at 2.

For `CC[C@H]1OC(=O)[C@H](C)[C@@H](O[C@H]2C[C@@](C)(OC)[C@@H](O)[C@H](C)O2)[C@H](C)[C@@H](O[C@@H]2O[C@H](C)C[C@H](N(C)C)[C@H]2O)[C@](C)(O)C[C@@H](C)C(=O)[C@H](C)[C@@H](O)[C@]1(C)O`, in assay [8], the fluorescence slope change was 76.3% (active). In assay [6], this compound yielded an inclusion score of 2. Besides, the compound was classed as inactive in assay [1], in [3], in assay [9] and in [4].

As for `COc1ccc2cc1Oc1ccc(cc1)C[C@H]1c3cc(c(OC)cc3CCN1C)Oc1c(OC)c(OC)cc3c1[C@H](C2)N(C)CC3`, in assay [5], the fold fluorescence was 5.71 [at 80.3 µM] (inactive).

Regarding `O=C(/C=C/c1ccc(O)c(O)c1)OCCc1ccccc1`, the remaining activity in [7] was 122% (inactive). Further, the fold fluorescence in [5] is 6.87 [at 175.9 µM] (inactive).

Take `O=c1c(O)c(-c2ccc(O)c(O)c2)oc2cc(O)ccc12`: the inhibition (usually the drop in the measured response relative to a control, in per cent) is -6.56% (inactive) in assay [11] (at 0.5 µM, stronger effect = higher value); -16.9% in assay [11] (measured here: combination with BGB IC20, at 0.005 µM); 5.59% in assay [11] (measured here: combination with BGB IC40, at 0.005 µM); 5.54% in assay [11] (setting [20]); -17.1% in assay [11] (measured here: combination with cisplatin, at 0.5 µM, stronger effect = higher value); 11% in assay [11] (measured here: combination with cisplatin, at 5 µM, stronger effect = higher value). Besides, the inhibition in assay [12] (BGB combo, at 5 µM) is -4.9%; in [12] (at 0.5 µM) it was 4.36% (inactive); in [12] (cisplatin combo, at 5 µM) it was 3.02%; in assay [12] (setting [21]), -4.05%; in [12] (setting [22]), 5.86%; in assay [12] (single agent, at 5 µM), -1.94%. Also, the inhibition in assay [13] (BGB IC20 combo, at 0.005 µM) was -15.9%; in assay [13] (BGB IC40 combo, at 0.005 µM) it was -16.9%; in [13] (BGB IC40 combo, at 0.05 µM), -3.67%; in assay [13] (at 0.5 µM), -24.7% (inactive); in assay [13] (cisplatin combo, at 0.05 µM), -3.67%; in assay [13] (cisplatin combo, at 0.5 µM), -43.4%. In addition, the inhibition was -7.32% in [13] (cisplatin combo, at 5 µM); -7.82% in assay [13] (measured here: 5 uM single agent, at 5 µM); -4.27% (inactive) in assay [14] (at 0.5 µM); -15.9% in assay [14] (setting [20]); -18.5% in assay [14] (setting [23]); -12.6% in assay [14] (measured here: combination with cisplatin, at 5 µM). Also, the inhibition in assay [15] (at 0.5 µM) is 3.31% (inactive); in assay [15] (measured here: with BGB IC20, at 0.5 µM), -8.35%; in [15] (measured here: with BGB IC20, at 5 µM) it was 3.71%; in assay [15] (measured here: with cisplatin IC20, at 0.5 µM) it was 14.6%; in assay [15] (measured here: with cisplatin IC20, at 5 µM), 6.28%; in assay [15] (single agent, at 5 µM) it was 8.35%. Moreover, the inhibition in assay [16] (at 0.5 µM) was -7.38% (inactive); in [16] (measured here: BGB combination, at 0.5 µM), 5.2%; in [16] (measured here: BGB combination, at 5 µM), -2.65%; in assay [16] (measured here: cisplatin combination, at 0.5 µM), -24.9%; in assay [16] (measured here: cisplatin combination, at 5 µM), 5.5%; in assay [17] (at 0.5 µM) it was -4.39% (inactive). The inhibition in assay [17] (cisplatin combination, at 0.5 µM) was -0.071%; in [17] (cisplatin combination, at 5 µM), -26.8%; in [17] (measured here: BGB IC40 combination 0.05 uM, at 0.05 µM), 5.57%; in assay [17] (single agent, at 5 µM), -4.55%; in [18] (at 0.5 µM), -4.12% (inactive); in assay [18] (cisplatin combo, at 5 µM), 18.3%. In addition, the inhibition was 21.3% in assay [18] (measured here: BGB IC40 combination, at 0.05 µM); -7.15% in assay [18] (setting [23]); -9.89% in [18] (single agent, at 5 µM); -3.43% (inactive) in assay [19] (at 0.5 µM); -7.45% in assay [19] (setting [21]); -1.43% in assay [19] (setting [22]). Moreover, the inhibition worked out at 31.3% in assay [19] (single agent, at 0.05 µM) and 6.36% in [19] (single agent, at 5 µM).

The record behind these values is PubChem BioAssay.
